Tgondii IFNg = T. gondii growth inhibition with IFN-gamma, primary screen, cell-based; activity change, negative = inhibition, % (no concentration beside the values); hit rate 3.8% among 69,000; Toxoplasma gondii growth in IFN-gamma-treated host cells; hits give low values; AID 1259416, 2018; in the data active means activity change below about -70%, passing the limit was not always enough;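 further: host cells are HeLa cells infected with Toxoplasma gondii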
Of the large screens only hits and unclear results are named; the others gave an inactive call; ! = not active in a repeat. Only a selection was taken, and hits are over-represented in it overall.

c1ccc(-c2nn3c(c2-c2ccnc4cc(OCCN5CCOCC5)ccc24)CCC3)nc1	Tgondii IFNg -78
CC(=O)NC1C(Oc2ccc(C(C)(C)C)cc2)OC(CO)C(O)C1O (stereo unspecified)	none
Nc1nc(=S)c2[nH]cnc2[nH]1	Tgondii IFNg -87
CC1(C)CC[C@]2(C(=O)O)CC[C@]3(C)C(=CC[C@@H]4[C@@]5(C)CC[C@H](O)C(C)(C)[C@@H]5CC[C@]43C)[C@@H]2C1	Tgondii IFNg -72!
CN(C)CC1(O)CCN(C(=O)Cc2cc3c(cc2Cl)OCCO3)C1 (stereo unspecified)	none
CCc1cnc(N2[C@H](C#N)[C@H](c3ccc(C#Cc4ccccc4F)cc3)[C@H]2CO)s1	none
O=C(NCc1ccc(N2CCOCC2)cc1)c1cn2c(n1)CCCC2	none
CCNC(=O)c1nc(-c2ccc(Cl)cc2)n2c1CCCCC2	none
CC(=O)NCCc1csc(C2CCN(C(=O)NCc3cccc(F)c3)CC2)n1	none
O=C(C[C@@H]1CC[C@@H]2NC[C@@H](O)COC[C@H]2O1)NCCN1CCCCC1	none
COCC1CN(CC2CCOCC2)Cc2cn(C)nc21 (stereo unspecified)	none
Cc1ccc(/C=N/NC(=O)c2ccccc2Oc2ccccc2)o1	none
CC1(C)CC1C(=O)N/C(=C\CCCCSCC(N)C(=O)O)C(=O)O (stereo unspecified)	none
COc1ccc(CC(=O)NCCc2sc(-c3ccc(Cl)cc3)nc2C)cc1	none
CC(NC(=O)c1nc(Nc2ccc(F)cc2)c2ccccc2n1)c1ccccc1 (stereo unspecified)	none
Cc1nc(OCC(=O)Nc2ccc(Cl)c(C(F)(F)F)c2)c2ccccc2n1	none
C[C@@H]1CN(c2c(F)c(F)c3c(=O)c(C(=O)O)cn(C4CC4)c3c2F)C[C@H](C)N1	none
CCOC(=O)c1[nH]c(C)c(C(=O)OCC)c1C	none
COc1c(F)cccc1C(=O)N1CCC(c2ccccc2C(=O)O)C1 (stereo unspecified)	none
O=C(Nc1ccccc1Sc1c(Cl)cncc1Cl)c1cccs1	none
CCCCS(=O)(=O)NCC1COCc2c(C)nnn2C1 (stereo unspecified)	none
COc1ccc2c(c1)NC1(CCN(C(=O)Nc3cccc(SC)c3)CC1)c1cccn1-2	none
COCCN1CCC2(CC1)CC(NC(=O)c1ccc[nH]1)c1ccccc1O2 (stereo unspecified)	none
CCn1nc(C)c(NC(=O)CN2CCC(c3nc4c(C)cccc4[nH]3)CC2)c1C	none
Cc1cc2cc(C(=O)Nc3ccc(CCC(=O)N4CCCC4)cc3)ccc2o1	none
Cc1nc(N2CCC(NC3CCCc4ccccc43)CC2)nc2ccc(F)cc12 (stereo unspecified)	none
COc1ccc2c(c1)NC1(CCN(S(=O)(=O)c3ccc4ccccc4c3)CC1)c1cccn1-2	none
Cc1ccc(Nc2nc(C(=O)NCCC(C)C)nc3ccccc23)cc1	Tgondii IFNg -87
COc1ccc(C=O)c(OC)c1	none
Cn1nc2c(c1C(=O)Nc1ccc(N3CCCCC3)c(F)c1)CCCC2	Tgondii IFNg -95.3
COc1ccccc1OCC(=O)NCCc1sc(-c2cccc(F)c2)nc1C	none
CC=Cc1ccc2n(c1=O)C[C@H]1[C@H](CO)[C@@H](C(=O)N[C@H](C)c3ccccc3)[C@@H]2N1Cc1cncnc1 (mixture of isomers)	none
CC[C@H](NC(=O)c1c(C)c(-c2ccccc2)nc2ccccc12)c1ccccc1	none
Clc1ccc(C2N(c3ccccc3)CCCN2c2ccccc2)c(Cl)c1	none
CC(C)C[C@H](NC(=O)[C@H](Cc1ccccc1)NC(=O)c1cnccn1)B(O)O	Tgondii IFNg -80.9
N#Cc1ccc(-c2ccc3c(c2)[C@H]2[C@H](CCN2C(=O)C2CCCCC2)[C@@H](CO)N3)cc1	none
COc1ncccc1-c1ccc(NC(=O)c2cccnc2)c(C)c1	Tgondii IFNg -85
CN1C(=O)c2cc(NC(=O)c3cnccn3)ccc2OC[C@@H]2O[C@@H](CC(=O)N[C@@H]3CCN(Cc4ccccc4)C3)CC[C@H]21	none
CN1CCC(Nc2ncc3ncnc(Nc4ccc(F)c(Cl)c4)c3n2)CC1	none
CCn1c(SCc2nc(-c3ccc(C)cc3)oc2C)nc2c(=O)[nH]cnc21	none
CCN1C(=O)CCc2cc(C(=O)NC3CCCCC3)ccc21	none
OC1(C(F)(F)F)CC(c2nccs2)=NN1 (stereo unspecified)	none
CC(=O)N1CCC(C(=O)NCc2ccccc2)(N(Cc2ccc(N(C)C)cc2)C(=O)c2ccc(C)cc2)CC1	none
CC(C)Oc1ccc(C2NC(=O)c3ccccc3O2)cc1 (stereo unspecified)	Tgondii IFNg -98
COc1ccc(C[C@H]2CN(C(C)=O)CC[C@H]2OCC2CC2)cc1	none
COC(=O)c1c(NCc2ccccc2OC)c2cccc(Cl)c2[nH]c1=O	none
COC(=O)N[C@H](C(=O)N1CCC[C@H]1c1ncc(-c2ccc(-c3ccc(-c4cnc([C@@H]5CCCN5C(=O)[C@@H](NC(=O)OC)C(C)C)[nH]4)cc3)cc2)[nH]1)C(C)C	none
Cc1ccc(Cl)cc1NC(=O)Cn1ncc2c(N3CCOCC3)ncnc21	none
Cn1nc(C(F)(F)F)c(-c2ccc(Br)cc2)c1NC(=O)C1CCC1C(=O)O (stereo unspecified)	none
CCC/C=C/c1nccc(NC(C)C)n1	none
COC[C@@H]1CCC[C@]12CN(C(=O)c1ccno1)CCO2	none
CCN1CCN(CC(=O)N2CCCC(c3cc(=O)n4c(n3)CCCCC4)C2)CC1 (stereo unspecified)	none
CC1Cc2ccccc2N1S(=O)(=O)c1csc(C(=O)Nc2ccccc2)c1 (stereo unspecified)	Tgondii IFNg -103.0
Cc1ccc2[nH]c3c(c2c1)CCOc1ccccc1-3	none
CC(C)NC(=O)N(C)C[C@@H]1Oc2c(NS(=O)(=O)c3cccs3)cccc2C(=O)N([C@@H](C)CO)C[C@@H]1C	none
Cc1cc(=O)n(CCC(=O)Nc2ccccc2OCC2CCCCO2)c2ccccc12 (stereo unspecified)	none
COc1ccccc1NC(=O)c1nnn(Cc2nc(-c3ccccc3C)oc2C)c1C	none
Cc1coc2c1C(=O)C(=O)c1c-2ccc2c(C)cccc12	Tgondii IFNg -72
COc1cccc(-c2cnn3cccnc23)c1F	none
CC(=O)Nc1ccc(NC(=O)Cn2c(=O)ccc3cc(S(=O)(=O)N4CCC(C)CC4)ccc32)cc1	none
O=C(Nc1cccc(-n2cnnn2)c1)c1ccccc1	none
CN1C(=O)N(Cc2cccnc2)C(=O)C12CCN(CCc1ccccc1)CC2	none
CC1N(CCN(C)C)C(=O)COC12CCN(Cc1cnn(C)c1)CC2 (stereo unspecified)	none
CS(=O)(=O)N1CC2C[C@@H](F)[C@H](O)C2C1 (stereo partly specified)	none
CCCCc1nc2cc(/C=C/C(=O)NO)ccc2n1CCN(CC)CC	Tgondii IFNg -82.0
CCN(C)C(=O)c1ccc(N2C[C@H]3CC=CC[C@H]3C2)nc1	none
O=C(C#Cc1ccccc1)Nc1ccc(OC(F)(F)F)cc1	none
CCOC(=O)c1nc(Nc2ccc(OC)c(OC)c2)c2ccccc2n1	none
O=C(NCCc1csc(-c2cccc(F)c2)n1)C(=O)Nc1ccc(Cl)cc1	none
Cc1ccc(-c2nc(Cn3nnc(C(=O)NC(C)c4ccc(F)cc4)c3C)c(C)o2)cc1 (stereo unspecified)	none
COC(=O)[C@H]1[C@H]2C[C@@H]3c4[nH]c5ccccc5c4CCN3C[C@H]2C[C@@H](OC(=O)c2cc(OC)c(OC)c(OC)c2)[C@@H]1OC	none
CCC(C)NC(=O)c1nc(-c2cccc(F)c2)n2c1CCCCC2 (stereo unspecified)	Tgondii IFNg -98
Cc1cc(C(F)(F)F)nn1CC(=O)N1CCCC1c1ccc(F)cc1 (stereo unspecified)	Tgondii IFNg -78
Cc1ncc(NC(=O)c2ccc(CN3CCN(C)CC3)c(C(F)(F)F)c2)cc1Nc1nccc(-c2cccnc2)n1	none
C[C@H](CO)N1C[C@H](C)[C@H](CN(C)S(=O)(=O)c2ccc(Cl)cc2)OCCCC[C@H](C)Oc2ccc(NC(=O)Nc3ccc(C(F)(F)F)cc3)cc2C1=O	none
OC(CSc1cccs1)CN1CCN(C(c2ccccc2)c2ccccc2)CC1 (stereo unspecified)	Tgondii IFNg -94
COc1ccccc1C(=O)Nc1cccc(-n2cnnc2)c1	none
O=C(CCc1ccccc1)N1CCCC2(C1)Nc1cccnc1NC2=NC1CCCC1 (stereo unspecified)	none
Cc1cc(Nc2ccc(C(=O)O)cc2)nc(N)n1	none
CC(C)c1nc(CN(C)Cc2ccc3ccccc3n2)cs1	none
CC1(C)CNC(=O)c2nc(-c3ccccc3-n3cccn3)[nH]c2C1	none
O=C(Cc1cccnc1)N1CC(=O)N2[C@H](C1)[C@H](c1ccc(C#CC3CCCCC3)cc1)[C@@H]2CO	none
Cc1nn(S(=O)(=O)c2ccccc2)c(C)c1Cc1csc2ccc(Cl)cc12	Tgondii IFNg -89.0

High-throughput results as filed in PubChem BioAssay.
